PubChem BioAssay AID1159580 (chemical genetic matrix, 2015)
Out of some 5,500 compounds screened, about 2,000 (36%) were called active. Another 18% or so got no clear call; they are omitted. Rule as the data show it: active = normalized growth mostly below about 0.91 (no sharp cut-off); inconclusive = no clear call, values can overlap the other calls; inactive = mostly above about 0.92. The list shows a part of the results.

Assay: chemical genetic growth profiling, strain panel (AID 1159580);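 also: tested at 20 µM; growth read once vehicle control cultures reached saturation at 30 °C; 1 = growth at the plate median or of vehicle wells; lower values mean less growth of the strain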
Conditions: growth OD

Measured: normalized growth

COc1ccc(-c2cc(C(F)F)nn2-c2ccc(S(N)(=O)=O)cc2)cc1F
inactive: S. cerevisiae deletion strains, locus YJR075W, strain HOC1, stronger effect = lower value 1.01 | S. cerevisiae deletion strains, locus YKL009W, strain mrt4, stronger effect = lower value 1.02 | S. cerevisiae deletion strains, locus YKL068W, stronger effect = lower value 1 | S. cerevisiae deletion strains, locus YKL085W, strain MDH1 (second series), stronger effect = lower value 1 | S. cerevisiae deletion strains, locus YKL085W, strain MDH1, stronger effect = lower value 1 | S. cerevisiae deletion strains, locus YKL160W, strain elf1, stronger effect = lower value 0.995 | S. cerevisiae deletion strains, locus YKL190W, strain CNB1, stronger effect = lower value 1 | S. cerevisiae deletion strains, locus YKR001C, strain vps1, stronger effect = lower value 1.01 | S. cerevisiae deletion strains, locus YKR026C, strain gcn3, stronger effect = lower value 1 | S. cerevisiae deletion strains, locus YKR091W, strain srl3, stronger effect = lower value 1.01 | S. cerevisiae deletion strains, locus YLL001W, strain dnm1, stronger effect = lower value 0.994 | S. cerevisiae deletion strains, locus YLL026W, stronger effect = lower value 1 | S. cerevisiae deletion strains, locus YLL041C, strain sdh2, stronger effect = lower value 1.01 | S. cerevisiae deletion strains, locus YLR027C, strain aat2, stronger effect = lower value 1 | S. cerevisiae deletion strains, locus YLR039C, strain RIC1, stronger effect = lower value 1.01 | S. cerevisiae deletion strains, locus YLR058C, strain SHM2, stronger effect = lower value 1.01 | S. cerevisiae deletion strains, locus YLR102C, strain apc9, stronger effect = lower value 1.01 | S. cerevisiae deletion strains, locus YLR113W, strain HOG1, stronger effect = lower value 1.05 | S. cerevisiae deletion strains, locus YLR221C, strain rsa3, stronger effect = lower value 1 | S. cerevisiae deletion strains, locus YLR258W, strain gsy2, stronger effect = lower value 1.01 | S. cerevisiae deletion strains, locus YLR262C, strain YPT6 (second series), stronger effect = lower value 1.01 | S. cerevisiae deletion strains, locus YLR262C, strain YPT6, stronger effect = lower value 0.992 | S. cerevisiae deletion strains, locus YLR268W, strain sec22, stronger effect = lower value 0.992 | S. cerevisiae deletion strains, locus YLR320W, strain mms22, stronger effect = lower value 0.962 | S. cerevisiae deletion strains, locus YLR330W, strain CHS5, stronger effect = lower value 1.01 | S. cerevisiae deletion strains, locus YLR342W, strain FKS1 (second series), stronger effect = lower value 1.08 | S. cerevisiae deletion strains, locus YLR342W, strain FKS1, stronger effect = lower value 0.991 | S. cerevisiae deletion strains, locus YLR357W, strain rsc2, stronger effect = lower value 0.995 | S. cerevisiae deletion strains, locus YLR370C, strain arc18, stronger effect = lower value 1.02 | S. cerevisiae deletion strains, locus YLR371W, strain rom2, stronger effect = lower value 1.03 | S. cerevisiae deletion strains, locus YLR384C, strain iki3, stronger effect = lower value 1 | S. cerevisiae deletion strains, locus YLR418C, strain cdc73, stronger effect = lower value 0.951 | S. cerevisiae deletion strains, locus YML016C, strain PPZ1, stronger effect = lower value 1 | S. cerevisiae deletion strains, locus YML032C, strain rad52, stronger effect = lower value 1.05 | S. cerevisiae deletion strains, locus YML120C, strain ndi1, stronger effect = lower value 0.999 | S. cerevisiae deletion strains, locus YML124C, strain tub3, stronger effect = lower value 1.01 | S. cerevisiae deletion strains, locus YMR058W, strain fet3, stronger effect = lower value 0.995 | S. cerevisiae deletion strains, locus YMR078C, strain ctf18, stronger effect = lower value 1.02 | S. cerevisiae deletion strains, locus YMR125W, strain sto1, stronger effect = lower value 1.02 | S. cerevisiae deletion strains, locus YMR129W, stronger effect = lower value 1.01 | S. cerevisiae deletion strains, locus YMR205C, strain PFK2, stronger effect = lower value 0.976 | S. cerevisiae deletion strains, locus YMR223W, strain ubp8, stronger effect = lower value 1.04 | S. cerevisiae deletion strains, locus YMR231W, strain pep5, stronger effect = lower value 1 | S. cerevisiae deletion strains, locus YMR263W, strain SAP30, stronger effect = lower value 0.996 | S. cerevisiae deletion strains, locus YMR307W, strain GAS1, stronger effect = lower value 1.04 | S. cerevisiae deletion strains, locus YNL067W, strain RPL9B, stronger effect = lower value 0.996 | S. cerevisiae deletion strains, locus YNL071W, strain lat1, stronger effect = lower value 0.996 | S. cerevisiae deletion strains, locus YNL128W, strain TEP1, stronger effect = lower value 1 | S. cerevisiae deletion strains, locus YNL153C, strain GIM3, stronger effect = lower value 0.982 | S. cerevisiae deletion strains, locus YNL183C, strain NPR1, stronger effect = lower value 1 | S. cerevisiae deletion strains, locus YNL209W, strain ssb2, stronger effect = lower value 1.01 | S. cerevisiae deletion strains, locus YNL233W, strain BNI4, stronger effect = lower value 1.01 | S. cerevisiae deletion strains, locus YNL248C, strain rpa49, stronger effect = lower value 0.996 | S. cerevisiae deletion strains, locus YNL250W, strain rad50, stronger effect = lower value 1.02 | S. cerevisiae deletion strains, locus YNL271C, strain bni1, stronger effect = lower value 1.02 | S. cerevisiae deletion strains, locus YNL298W, strain CLA4, stronger effect = lower value 1.02 | S. cerevisiae deletion strains, locus YNL307C, strain MCK1, stronger effect = lower value 1.03 | S. cerevisiae deletion strains, locus YNL322C, strain KRE1 (second series), stronger effect = lower value 1 | S. cerevisiae deletion strains, locus YNL322C, strain KRE1, stronger effect = lower value 1 | S. cerevisiae deletion strains, locus YNR049C, strain mso1, stronger effect = lower value 1.01 | S. cerevisiae deletion strains, locus YNR052C, strain pop2, stronger effect = lower value 1.03 | S. cerevisiae deletion strains, locus YOL006C, strain TOP1, stronger effect = lower value 1.02 | S. cerevisiae deletion strains, locus YOL012C, strain htz1 1.3 | S. cerevisiae deletion strains, locus YOL147C, strain pex11, stronger effect = lower value 1.01 | S. cerevisiae deletion strains, locus YOR001W, strain rrp6, stronger effect = lower value 1.01 | S. cerevisiae deletion strains, locus YOR061W, strain CKA2, stronger effect = lower value 1 | S. cerevisiae deletion strains, locus YOR069W, strain VPS5, stronger effect = lower value 1 | S. cerevisiae deletion strains, locus YOR070C, strain gyp1, stronger effect = lower value 1 | S. cerevisiae deletion strains, locus YOR080W, strain dia2, stronger effect = lower value 0.99 | S. cerevisiae deletion strains, locus YOR083W, strain WHI5, stronger effect = lower value 0.989 | S. cerevisiae deletion strains, locus YOR106W, strain vam3, stronger effect = lower value 0.993 | S. cerevisiae deletion strains, locus YOR136W, strain idh2, stronger effect = lower value 1.02 | S. cerevisiae deletion strains, locus YOR144C, strain elg1, stronger effect = lower value 1.01 | S. cerevisiae deletion strains, locus YOR184W, strain ser1, stronger effect = lower value 1.05 | S. cerevisiae deletion strains, locus YOR231W, strain MKK1, stronger effect = lower value 1.04 | S. cerevisiae deletion strains, locus YOR265W, strain rbl2, stronger effect = lower value 1.01 | S. cerevisiae deletion strains, locus YOR270C, strain vph1, stronger effect = lower value 0.976 | S. cerevisiae deletion strains, locus YOR290C, strain snf2, stronger effect = lower value 1.01 | S. cerevisiae deletion strains, locus YOR316C, strain cot1, stronger effect = lower value 1.01 | S. cerevisiae deletion strains, locus YPL051W, strain arl3, stronger effect = lower value 0.991 | S. cerevisiae deletion strains, locus YPL055C, strain LGE1, stronger effect = lower value 0.97 | S. cerevisiae deletion strains, locus YPL078C, strain atp4, stronger effect = lower value 0.998 | S. cerevisiae deletion strains, locus YPL106C, strain sse1, stronger effect = lower value 0.993 | S. cerevisiae deletion strains, locus YPL240C, strain hsp82, stronger effect = lower value 0.99 | S. cerevisiae deletion strains, locus YPL241C, strain CIN2, stronger effect = lower value 0.999 | S. cerevisiae deletion strains, locus YPL256C, strain CLN2, stronger effect = lower value 1.09 | S. cerevisiae deletion strains, locus YPR119W, strain clb2, stronger effect = lower value 1 | S. cerevisiae deletion strains, locus YPR141C, strain kar3, stronger effect = lower value 1.01 | S. cerevisiae deletion strains, locus YPR163C, strain tif3, stronger effect = lower value 1 | S. cerevisiae deletion strains, locus YPR167C, strain met16, stronger effect = lower value 1.01 | S. cerevisiae deletion strains, strain wtn01, stronger effect = lower value 1.02 | S. cerevisiae strains, strain wild type, stronger effect = lower value 1.01
